Among the data in article PMC11006913 are binding signal values, retold here.

Chain of HOXB9 (P17482 171-250): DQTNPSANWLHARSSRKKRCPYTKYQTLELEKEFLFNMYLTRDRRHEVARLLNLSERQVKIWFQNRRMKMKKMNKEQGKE
Chain of HOXA2 (O43364 129-215 R185T): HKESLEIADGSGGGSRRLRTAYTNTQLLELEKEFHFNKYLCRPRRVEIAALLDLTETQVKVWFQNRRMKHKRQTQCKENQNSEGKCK

One test concerns the target HOXA2 (Homo sapiens, UniProt O43364 129-215, R185T). The experiment in a line: PBM; 200 nM protein, PBS. The following applies: dsDNA, one strand shown.
Take AGGTTGAT: the binding signal is 8.92 upbm affinity estimate (log intensity, higher = more binding, comparable within an allelic series).
Still for that read-out and setting: with ACTCGTAA the figure was 9.32 upbm affinity estimate (log intensity, higher = more binding, comparable within an allelic series); with AGATGTAA, 9.25 upbm affinity estimate (log intensity, higher = more binding, comparable within an allelic series).
On the same count and under the same terms, with GTTTGCAA the figure was 8.76 upbm affinity estimate (log intensity, higher = more binding, comparable within an allelic series); with ACAACTTA, 9.5 upbm affinity estimate (log intensity, higher = more binding, comparable within an allelic series); with ATCATCTG, 9.25 upbm affinity estimate (log intensity, higher = more binding, comparable within an allelic series).
Same read-out and setting: under CCTATCAG stands 8.81 upbm affinity estimate (log intensity, higher = more binding, comparable within an allelic series).
Take AAAAATTG: the binding signal was 8.96 upbm affinity estimate (log intensity, higher = more binding, comparable within an allelic series).
Take TATCAAAA: the binding signal was 8.75 upbm affinity estimate (log intensity, higher = more binding, comparable within an allelic series).
Still for that read-out and setting: with AACTATTG the figure was 8.83 upbm affinity estimate (log intensity, higher = more binding, comparable within an allelic series).
The same measure, in the same setting: under AGATGACC stands 9.18 upbm affinity estimate (log intensity, higher = more binding, comparable within an allelic series).
Consider AAACTTAA, for which the binding signal was 8.91 upbm affinity estimate (log intensity, higher = more binding, comparable within an allelic series).
The same measure, in the same setting: under TAAACATA stands 8.59 upbm affinity estimate (log intensity, higher = more binding, comparable within an allelic series); under AACTAAAA, 8.87 upbm affinity estimate (log intensity, higher = more binding, comparable within an allelic series); under ATTTCATC, 8.72 upbm affinity estimate (log intensity, higher = more binding, comparable within an allelic series).
As for AATTGGGC, the binding signal is 9.64 upbm affinity estimate (log intensity, higher = more binding, comparable within an allelic series).
Consider AAACATAA, for which the binding signal is 9.4 upbm affinity estimate (log intensity, higher = more binding, comparable within an allelic series).
On to CTATTCAA, for which the binding signal was 9.27 upbm affinity estimate (log intensity, higher = more binding, comparable within an allelic series).
As for ATCAGAAA, the binding signal is 8.59 upbm affinity estimate (log intensity, higher = more binding, comparable within an allelic series).
CATTTTAC: the binding signal is 8.88 upbm affinity estimate (log intensity, higher = more binding, comparable within an allelic series).
Still for that read-out and setting: with GACCATCA the figure was 8.84 upbm affinity estimate (log intensity, higher = more binding, comparable within an allelic series); with CATCTACG, 8.85 upbm affinity estimate (log intensity, higher = more binding, comparable within an allelic series); with AAATACCC, 9.06 upbm affinity estimate (log intensity, higher = more binding, comparable within an allelic series).
On to AAATCAGC, for which the binding signal is 9.59 upbm affinity estimate (log intensity, higher = more binding, comparable within an allelic series).
On the same count and under the same terms, under AGATAGAT stands 8.87 upbm affinity estimate (log intensity, higher = more binding, comparable within an allelic series).
On the same count and under the same terms, with ATAGAAAT the figure was 9.28 upbm affinity estimate (log intensity, higher = more binding, comparable within an allelic series).

Another test addresses HOXB9 (Homo sapiens, UniProt P17482 171-250). The experiment in a line: PBM; 200 nM protein, PBS. The following applies: dsDNA, one strand shown.
As to AATTGCTA, the binding signal was 10.7 upbm affinity estimate (log intensity, higher = more binding, comparable within an allelic series).
On to CATTTAAA, for which the binding signal was 10.7 upbm affinity estimate (log intensity, higher = more binding, comparable within an allelic series).
For the sequence ATTACGTC, the binding signal was 10 upbm affinity estimate (log intensity, higher = more binding, comparable within an allelic series).
Turning to ATATAGTA, the binding signal was 10.2 upbm affinity estimate (log intensity, higher = more binding, comparable within an allelic series).
Same read-out and setting: with CACACTAA the figure was 9.92 upbm affinity estimate (log intensity, higher = more binding, comparable within an allelic series); with AAGCAATA, 10.1 upbm affinity estimate (log intensity, higher = more binding, comparable within an allelic series).
TAACTTAA: the binding signal was 10.2 upbm affinity estimate (log intensity, higher = more binding, comparable within an allelic series).
Still for that read-out and setting: under TGTGTAAA stands 9.82 upbm affinity estimate (log intensity, higher = more binding, comparable within an allelic series); under CCTATTTA, 10.4 upbm affinity estimate (log intensity, higher = more binding, comparable within an allelic series).
On the same count and under the same terms, with AATGTGAA the figure was 10 upbm affinity estimate (log intensity, higher = more binding, comparable within an allelic series); with TAATAGTA, 10.9 upbm affinity estimate (log intensity, higher = more binding, comparable within an allelic series); with ACAATACC, 9.73 upbm affinity estimate (log intensity, higher = more binding, comparable within an allelic series).
